Data: PubChem BioAssay AID2094 (Broad Institute, 2009)
Out of some 300,000 compounds screened, about 1,200 (0.4%) were called active. Cut-off read from the data, not from the text of the source: active = activity change below about -75% (passing the limit was not always enough); inconclusive = no clear call, values can overlap the other calls. Shown is part of a subset that was picked to be rich in actives.

Test: Vibrio harveyi AI-2 quorum sensing modulators, primary screen, JMH597 strain, luminescence/OD600 ratio (AID 2094);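 note: luminescence divided by OD600 gain over 9 h not by final OD600 alone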
Settings: Vibrio harveyi JMH597 AI-2 luminescence/OD600 ratio, 9 h; at 7.5 µM; hits give low values; 0 = neutral-control median; strain lacks LuxN and CqsS sensors

Activity change, inactive:
C=CCNC(=S)N/N=C/c1ccc(OCc2ccccc2)cc1 16.4%, CC(OC(=O)CNS(=O)(=O)/C=C/c1ccccc1)C(=O)Nc1ccc(S(=O)(=O)N2CCCC2)cc1 (stereo unspecified) 11.2%, O=C1CCCc2nn(-c3ccccc3)nc21 8.67%, N/C(=N\OC(=O)CCc1ccccc1)c1ccc(Cl)cc1 7.92%, O=C(CCNS(=O)(=O)c1ccc(Br)s1)NCc1ccccc1Cl 32.2%, Cc1ccc(OCc2cc(C(=O)N(C)CCn3ccnc3C)no2)cc1C 14.9%, CN(C)S(=O)(=O)N1CCC(Oc2cccc(C(=O)NCCCC3CCCC3)c2)CC1 1.44%, O=C(O)CCc1cccnc1 7.07%, Cc1cc(S(=O)(=O)N2CCOCC2)ccc1OCC(=O)N1CCOCC1 18.8%, Cc1ccc(C2CC2C(=O)NN)cc1 (stereo unspecified) 19.8%, O=C(Nc1ccccc1Cl)Nc1cccc2cccnc12 24.3%, Cc1nnc(NC(=O)/C=C/c2ccco2)s1 12.9%, Cc1nc(CN2CCN(C(=O)CCc3nnc(Cc4c[nH]c5ccccc45)o3)CC2)cs1 18%, Cc1ccc(C(=O)O)cc1N1C(=O)CCCC1=O 28.2%, O=c1c2ccccc2c(-c2ccc(Br)cc2)nn1Cc1ccccc1 41.9%, Cc1ccc(NS(=O)(=O)c2cc3c(cc2C)NC(=O)CO3)cc1 20.3%, Cc1ccc(-c2cc(C(=O)N3CCc4ccccc4C3)no2)cc1 4.44%, O=S(=O)(Nc1ccccn1)c1cccc(S(=O)(=O)c2ccc(Cl)cc2)c1 3.88%, COc1ccc(Oc2c(Cl)cnn(-c3ccccc3)c2=O)cc1 8.72%, O=C(COc1cccc2c1CCNC2=O)NC1CCCCC1 2.05%, CC(C)(C)c1cc(C(=O)N/N=C/c2ccc([N+](=O)[O-])s2)n[nH]1 16.7%, O=C(NC(=S)Nc1ccccc1C(=O)O)c1ccc(-c2ccc(Br)cc2)o1 9.83%, COc1ccc2ccccc2c1/C=N/NC(=O)c1cc(C)[nH]n1 11.2%, Cn1nccc1C(=O)N1CCCC(C(=O)c2ccc(Oc3ccccc3)cc2)C1 (stereo unspecified) -2.94%, Nc1c(C(=O)Nc2ccc3c(c2)OCCO3)nnn1Cc1ccccc1 9.93%, Oc1c(Br)cc(/C=N/NC(=S)NCC2CCCO2)cc1Br (stereo unspecified) 46.7%, Cc1ccccc1OCC(=O)Nc1ccc2c(c1)ncn2C 27.2%, CCCCCc1ccc(-c2cn(Cc3ccc4ccccc4c3)nn2)cc1 6.86%, O=C(OCc1cn(-c2ccc(Cl)c(Cl)c2)nn1)c1ccccc1Cl -28.4%, O=C(CCC(=O)c1cccs1)NC1CCCCCC1 -7.35%, O=C1/C(=C/c2ccc3c(c2)OCO3)Oc2cc(OCC(=O)N3CC(O)C[C@H]3C(=O)O)ccc21 (stereo partly specified) 29%, O=C(O)/C=C/c1ccc2c(c1)OCCO2 6.59%, Cc1ccsc1C(=O)OCC(=O)c1cc(C)n(CC2CCCO2)c1C (stereo unspecified) 22.3%, O=C(/C=C\c1cn(-c2ccccc2)nc1-c1cccs1)N1CCOCC1 28.5%, COc1cccc(CNC(=O)CCCC(=O)Nc2cccc([N+](=O)[O-])c2)c1 33.3%, COc1ccc(NC(=O)CSCc2ccc([N+](=O)[O-])cc2)cc1OC 3.16%, CC(=O)Nc1ccc(NS(=O)(=O)c2ccc3c(c2)NC(=O)CC(=O)N3)cc1 6.21%, CC(C)C(C)NC(=O)COc1ncnc2ccccc12 (stereo unspecified) 19.9%, CCSc1nsc(NC(=O)Nc2ccccc2OC)n1 11.5%, CCCNC(=S)N1CCC(NC(=O)C23CC4CC(CC(C4)C2)C3)CC1 28.5%, OC(CN=c1sc2ccccc2n1CC(O)COc1ccccc1)COc1ccccc1 (stereo unspecified) 4.84%, CCc1ccc(S(=O)(=O)N/N=C\c2ccc([N+](=O)[O-])o2)cc1 28.2%, CCC(NC(=O)c1cc(COc2ccc(F)c(F)c2)on1)c1ccncc1 (stereo unspecified) 14%, COc1ccc(Cc2nc3ccc(C(=O)N4CCC(N(C)C)C4)cc3o2)cc1 (stereo unspecified) -2.62%, O=C(Nc1ccc(O)cc1)c1ccc(NC(=O)c2ccco2)cc1 7.66%, O=c1c2sccc2nc(SCc2cc(=O)n3ccccc3n2)n1-c1ccc(Br)cc1 19.6%, Cc1ccc(CCCOC(=O)C[N+]2(C)CCCCC2)cc1 20.1%, O=C1COc2ccc(S(=O)(=O)NCCc3ccc(Cl)cc3)cc2N1 -21.2%, CN(C)S(=O)(=O)c1ccc(N/C=C(\[N+](=O)[O-])S(=O)(=O)c2ccccc2)cc1 28.7%

Activity change, active:
O=C(/C=C/c1ccc([N+](=O)[O-])o1)NNC(=O)c1ccc(F)cc1 -90.7%, O=C1COc2ccc(S(=O)(=O)Nc3ccc(OC(F)(F)F)cc3)cc2N1 -94.2%, O=C(Nc1nnc(C2COc3ccccc3O2)o1)c1ccc(F)cc1 (stereo unspecified) -225%, O=S(=O)(Nc1cccc(Oc2ccc(Cl)cc2)n1)c1ccc(F)cc1 -97.1%, Cc1ccc(Oc2cnn(-c3ccccc3)c(=O)c2Br)cc1 -95.8%, Cc1ccc(NC(=O)C2CC2c2ccccc2)cc1 (stereo unspecified) -86.2%, CN(Cc1cnccn1)C(=O)c1cc(COc2cccc(C(F)(F)F)c2)on1 -92.5%, COc1cc(C(=S)NCc2ccccc2)cc(Br)c1O -79.9%, COC(=O)/C=C\C(=O)Nc1cccc([N+](=O)[O-])c1 -88.2%, O=C(COC(=O)C1CCCCC1)Nc1ccc([N+](=O)[O-])cc1 -83.6%, COc1ccc(Cc2nnc(N/N=C/c3ccccc3O)[nH]c2=O)cc1OC -86.4%, O=C(/C=C/c1ccc2c(c1)OCCO2)c1ccc(O)cc1 -84.5%
